Hit rate of the full screen: of about 290,000 compounds, about 3,000 (1%) were called active. The sample holds actives, similar compounds and a random draw of the others, so the mix is not that of the screen. Cut-off read from the data, not from the text of the source: active = inhibition mostly above about 36% (no sharp cut-off); inactive = mostly below about 34%.

The assay is described as follows: inhibition of NOD1-driven NF-kB reporter – cell-based, luminescence, uHTS, primary screen (AID 1578).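 Note: HEK-293T reporter cells stimulated with the NOD1 agonist gamma-tri-DAP.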 The settings on record: NOD1-driven NF-kB luciferase reporter cells, at 4 µM, active compounds read high. For orientation: Reporter assays use an easily measured gene product as a stand-in for the process of interest.
`C/C(=N\NC(=O)c1ccoc1C)c1ccc(Br)s1`: the inhibition (commonly the drop in the measured response relative to a control, in per cent) is 15.3% (inactive). As for `CC(c1ccco1)N(C(=O)C12CC3(C)CC(C)(CC(C)(C3)C1)C2)c1ccccn1` (stereo not given), the inhibition is -2% (inactive). Under `CCCCCN1C2=NCCN2c2ccccc21` stands -41.3% (inactive); under `CCOc1cccc(-c2nnc3sc(C4CCCCC4)nn23)c1`, 66.8% (active); under `S=c1[nH]c(-c2ccccc2)cn1-c1ccccc1`, -7.1% (inactive). As for `Nc1nonc1-n1nnc(C(=O)N/N=C/c2ccccn2)c1CNc1ccccc1`, the inhibition is -11.6% (inactive). Take `CCN1CCS/C1=C\C=C\C1=[N+](CC)CCS1`: the inhibition is 53.8% (active). `COc1ccccc1N1CCN(c2ccc([N+](=O)[O-])cc2Cl)CC1`: the inhibition was 7.1% (inactive). In the case of `CCCOc1c(Br)cc(/C=N/O)cc1OC`, the inhibition is 6% (inactive). Under `COCCNC(=S)Nc1ccccc1Cc1ccccc1` stands 45.2% (active); under `CCOc1ccccc1Nc1ncnc2ccc(Br)cc12`, -11.1% (inactive); under `O=S(=O)(c1cc(F)ccc1F)N1CCN2CCCC2C1` (stereo not given), 50.7% (inactive). Under `Cc1cc(/C=C2\SC(=S)NC2=O)c(C)n1-c1cccc(O)c1` stands -11.9% (inactive). For the molecule `COc1ccc(-c2csc(NC(=O)CCS(=O)(=O)c3ccccc3)n2)c(OC)c1`, the inhibition is -13.4% (inactive).

In the case of `N/C(=N/S(=O)(=O)c1ccccc1)c1cccc([N+](=O)[O-])c1`, the inhibition is 2% (inactive). The result for `COc1ccc(-c2[nH]c(-c3ccccc3)nc2SCC(=O)Nc2nccs2)cc1` reads 82.4% (active); that for `CCCCCCc1nc2ccccc2c(=O)n1NC(=O)c1c(O)c2cccc3c2n(c1=O)CCC3`, 46.9% (inactive); that for `COc1ccc(C(=O)Nc2c(N)nc(SCC(=O)N3CCCCCC3)[nH]c2=O)cc1OC`, -4.3% (inactive). For the molecule `CCN(CC)C(=O)Oc1ccc2ccccc2c1Br`, the inhibition is -53.4% (inactive). For the molecule `COc1ccc(C(=O)NCCCc2nc3ccccc3n2Cc2ccccc2C)cc1OC`, the inhibition was -9.4% (inactive).

With `Cc1cnc(C(=O)Nc2ccc(C(=O)N(C)C3CCCCC3)cc2)cn1`, the inhibition was -6.2% (inactive). As for `CS(=O)(=O)c1cnc(-c2ccccc2)nc1-c1ccccc1Cl`, the inhibition is 23.1% (inactive). Regarding `Cc1ccc(NC2CCCN(C(=O)c3cccc(-c4ncc[nH]4)c3)C2)cc1C` (stereo not given), the inhibition was -0.1% (inactive). Under `COc1ccccc1N=Nc1ccc(O)c2ncccc12` stands -11.7% (inactive); under `Cc1ccc(CNC(=O)CCSCc2ccccc2C)cc1`, -14.9% (inactive); under `CC(=O)n1cc([C@@H]2C=C(C(=O)NCc3ccccc3)O[C@H](OCc3ccc(CO)cc3)C2)c2ccccc21`, -7.1% (inactive). As to `COC(=O)c1cc(N=Nc2sc(N)nc2C)cc(C(=O)OC)c1`, the inhibition was -4.7% (inactive). As to `COc1ccc(O)c(CN2CCC(n3nccc3NC(=O)CCOc3ccccc3)CC2)c1`, the inhibition is -1.2% (inactive). With `CC(NC(=O)CN1CCCC1)C12CC3CC(CC(C3)C1)C2` (stereo not given), the inhibition was 1.9% (inactive).

Regarding `CCc1ccccc1NC(=O)Nc1ccc(F)cc1`, the inhibition is -25.3% (inactive). In the case of `Cc1cc(C)c2nc(NC(=O)c3ccc([N+](=O)[O-])o3)sc2c1`, the inhibition is 37.8% (inactive). With `COc1cc(NC(=O)[C@H](C)NC(=O)N2CCn3c2nc2ccccc23)cc(OC)c1`, the inhibition is 5.6% (inactive). Regarding `CCn1cc(Cl)c(C(=O)N2N=C(c3ccc4ccccc4c3)CC2c2ccccc2O)n1` (stereo not given), the inhibition is 61.4% (active). Take `COc1ccc(NC(=O)CN(C)C(=O)c2ccc(-c3cccc(C(F)(F)F)c3)o2)cc1`: the inhibition is -14.7% (inactive). With `COc1ccc(-c2nsc3c(N4CCCC4)ncnc23)cc1`, the inhibition is 37.5% (inactive). In the case of `CCOc1ccc(C(Nc2cccnc2)c2cc(Cl)c3cccnc3c2O)cc1` (stereo not given), the inhibition was 67.5% (active). Regarding `Cc1cc(C2=NNC(=NC3CCCCC3)SC2)c(C)n1-c1c(C)n(C)n(-c2ccccc2)c1=O`, the inhibition was 2.7% (inactive). With `CCOCc1c(C(=O)NC2=Nc3ccccc3NC(CC)=C2C(=O)OCC)oc2ccccc12`, the inhibition was 4.5% (inactive). The result for `CCN(C(=O)Cn1c(=O)oc2ccccc21)c1cccc(C)c1` reads 2.1% (inactive). `O=C1C2CC=CCC2C(=O)N1Cc1ccccc1Cl` (stereo not given): the inhibition was -2.8% (inactive). On to `OC(COC(c1ccc(Cl)cc1)c1ccc(Cl)cc1)CN1CCCC1` (stereo not given), for which the inhibition is -28.8% (inactive). In the case of `CCOC(=O)N1CCC(Nc2c(Nc3cccc(CC)c3)c(=O)c2=O)CC1`, the inhibition was 18.1% (inactive). Regarding `CCOc1ccc(OCc2cccc(C(=O)N(CC)CC)c2)cc1`, the inhibition was -59.7% (inactive).

For the molecule `Cc1ccc(/C=C2\C(=O)Nc3ccccc32)o1`, the inhibition is -9.5% (inactive).

Regarding `Cc1cc(C=C2C(=O)CCCC2=O)c(C)n1-c1ccccc1`, the inhibition is -19.3% (inactive). On to `Cc1cc(=O)oc(C)c1C(=O)OCC(=O)c1ccc(Cl)cc1`, for which the inhibition is 79.2% (active). `CN(C)CCNC(=O)/C(=C/c1ccc(-c2cccc([N+](=O)[O-])c2)o1)NC(=O)c1ccccc1`: the inhibition was 4.2% (inactive).

In the case of `O=C(Cc1n[nH]c(=O)[nH]c1=O)N/N=C/c1c(O)ccc2ccccc12`, the inhibition is -32.5% (inactive).

In the case of `CCOC(=O)Cn1nnnc1CN(Cc1ccc(OC)cc1)Cc1cc2cc(C)cc(C)c2[nH]c1=O`, the inhibition is -21.1% (inactive). Take `C/C(=N\O)c1ncc(C(F)(F)F)cc1Cl`: the inhibition was -23.5% (inactive). Under `CC(C)(CO)NS(=O)(=O)c1ccc2c(c1)oc(=O)c1cc(S(=O)(=O)NC(C)(C)CO)ccc12` stands -6.5% (inactive); under `CC(=O)n1cc(N(C(=O)CCl)c2ccc(Cl)cc2)c2ccccc21`, 14.2% (inactive). In the case of `Cc1ccc2cccc(N)c2n1`, the inhibition was -43.8% (inactive). The result for `COc1cc2cc(CN(Cc3cccnc3)C(=O)Nc3ccccc3F)c(=O)[nH]c2cc1OC` reads -29.7% (inactive); that for `O=C(NCCc1ccccc1)c1ccc(CS(=O)Cc2cccc(Cl)c2)o1` (stereo not given), -20.6% (inactive); that for `Cc1nn(CCCC(=O)NC(C)c2ccccc2)c(=O)c2nn(-c3ccccc3)c(C)c12` (stereo not given), -16.8% (inactive). As to `COc1ccc(C2c3[nH]c4ccccc4c3CCN2CCCn2cccn2)c(C)c1C` (stereo not given), the inhibition was -26.9% (inactive). `Nn1cc(-c2ccccc2)nc1SCC(=O)Nc1cccc(S(N)(=O)=O)c1`: the inhibition is 3.3% (inactive). With `Cc1ccc2oc(/N=C(\N)NC(=O)C3CC3)nc2c1`, the inhibition was -13.8% (inactive). On to `CN(C)S(=O)(=O)N1CCC(Oc2cccc(C(=O)NC3CCOC3)c2)CC1` (stereo not given), for which the inhibition is -17.9% (inactive).

As for `Cc1cc(C(=O)CSc2nncn2C)c(C)n1-c1ccccc1`, the inhibition was -35.2% (inactive).

As to `O=C(Nc1ccc(Cl)cc1)c1sccc1-n1cccc1`, the inhibition was -13% (inactive). `CCOc1ccc(-c2c(=O)n(OCC)c3ccccc3[n+]2[O-])cc1`: the inhibition is 3.2% (inactive). Turning to `Cc1noc(C)c1S(=O)(=O)N1CCCC(C(=O)c2cccc(OC(C)C)c2)C1` (stereo not given), the inhibition was 4.9% (inactive).

With `O=CNCc1nc2ccccc2n1CCc1ccccc1`, the inhibition was 66% (active).

These data come from PubChem BioAssay AID1578 (Sanford-Burnham Center for Chemical Genomics, 2009).
